Consider 40 molecules from PubChem BioAssay (Tox21).

The structures appear in SMILES notation. Inconclusive results are not listed. Entries that show only a call come without a potency. Calls of active or inactive are those of the source. The call rests on the fitted dose curve; in most records, active means well fitted activation curve with a large enough effect in the repeat runs; inconclusive means weak or mixed curves, or effect the other way; inactive means no such curve, though single readings can be large or run the other way.

This experiment is described as follows: qHTS assay to identify small molecule agonists of the estrogen related receptor signaling pathway with the pleiotropic PPARgamma coactivator (PGC) from Tox21 10K library (AID 1224842). Further: nearly all actives have a fitted effect of over 15% in size. The following applies: PGC/ERR reporter cell line, luciferase ONE-Glo, 18 h; series mostly up to 92.4 µM. From the text:
National Center for Advancing Translational Sciences [NCATS] NIH Chemical Genomics Center [NCGC] U.S. Environmental Protection Agency [EPA] National Institutes of Environmental Health Sciences [NIEHS] National Toxicology Program [NTP] Assay overview: Estrogen related receptors (ERRs), the first orphan nuclear receptors discovered, play an important role in the control of cellular energy metabolism. ERRs are required for high-energy production in response to the environmental challenges. The pleiotropic PPARgamma coactivator (PGC) is a major partner of ERR and a key regulator in energy homeostasis. Together they have been implicated in the etiology of metabolic disorders such as Type 2 diabetes and metabolic syndrome. ERR-alpha was also identified as an adverse marker for breast cancer progression; ERR-alpha-positive tumors have a poor prognosis. To screen and to identify environmental compounds that perturb the PGC/ERR signaling pathways could provide valuable information for potential therapeutic or preventive measures in the treatment of metabolic disease. For identifying PGC/ERR agonists, PGC/ERR cell line (provided by NTP) has been used to screen Tox21 10K library.
Assay Protocol Summary: The PGC/ERR cells were dispensed at 2,000 cells/5 ul/well in 1536-well white plates using a Multidrop dispenser. After the assay plates were incubated at a 37 C/5% CO2 incubator for 6 hours, 23 nL of compounds dissolved in DMSO, positive and negative controls or DMSO only was transferred to the assay plate by a pin tool. The plates were incubated at 37 C for 18 hours. 4 ul/well of One-Glo reagent was added into the assay plates using a Flying Reagent Dispenser. After 30-minute incubation at room temperature, the luminescence intensity in the plates was measured using a ViewLux plate reader.
Take `CC(COCCO)OCCO` (stereo not given): the Potency result is “inactive”.

Regarding `c1ccc(-c2ccccn2)nc1`, the Potency result is “inactive”.

Regarding `COc1ccc(C(=O)N2CCN(CC(=O)N3CCOCC3)CC2)cc1`, the Potency result is “inactive”.

As for `CCc1cc(C2=C(C(=O)O)N(c3ccccc3C(F)(F)F)S(=O)(=O)c3ccccc32)cc2c1OCO2`, the Potency entry is “inactive”.

Turning to `O=C1CCCCCCCCCCCC(=O)OCCO1`, the Potency entry is “inactive”.

Take `OC[C@H]1O[C@@H](OCCc2ccc(O)cc2)[C@H](O)[C@@H](O)[C@@H]1O`: the Potency result is “inactive”.

Take `O=C(c1ccc(F)cc1)C1CCN(CCn2c(=S)[nH]c3ccccc3c2=O)CC1`: the Potency entry was “inactive”.

As for `Nc1cccc([N+](=O)[O-])c1`, the Potency result is “inactive”.

For the molecule `CCNc1cc(O)ccc1C`, the Potency result was “inactive”.

For the molecule `O=C1CCC(=O)O1`, the Potency result was “inactive”.

For `CCCCC/C=C\C/C=C\CCCCCCCC(=O)NC(C)c1ccccc1` (stereo not given), the Potency entry was “inactive”.

Regarding `CC(=O)[O][Al]`, the Potency entry was “inactive”.

As for `COc1cc2c(cc1OC)C(C(C(=O)N(CCc1ccc(OC)c(OC)c1OC)CCc1ccc(OC)c(OC)c1OC)c1ccccc1)=NCC2` (stereo not given), the Potency result was “inactive”.

In the case of `NC(N)=NCCC[C@H](N)C(=O)O`, the activation is -1.51% [at 8.39 µM] (inactive).

On to `C=C(C)C(=O)OCC`, for which the Potency result is “inactive”.

`CCCCNc1ccc(C(=O)OCCOCCOCCOCCOCCOCCOCCOCCOCCOC)cc1`: the Potency result is “inactive”.

In the case of `CCCCCCCCCCCCCCCCOS(=O)(=O)O`, the Potency result is “inactive”.

On to `Nc1cc(C(=O)O)c(O)c(S(=O)(=O)O)c1`, for which the Potency result was “inactive”.

On to `CN(C)CCCN1c2ccccc2Sc2ccccc21`, for which the Potency result is “inactive”.

For `N=c1ccn2c(n1)O[C@H]1[C@H](O)[C@@H](CO)O[C@H]12`, the Potency entry was “inactive”.

With `CCCCCCCCCCCCCCCCCCOS(=O)(=O)O`, the Potency result is “inactive”.

`CCC(C)(C)CC`: the Potency entry is “inactive”.

For `CCCCCCc1ccc(-c2ccc(C#N)cc2)cc1`, the Potency entry is “inactive”.

As for `CCCCC(CC)CN1C(=O)C2C3C=CC(C3)C2C1=O` (stereo not given), the Potency entry was “inactive”.

For `ClCCOCCOCCCl`, the Potency result is “inactive”.

Turning to `O=[N+]([O-])c1ccc(NCCO)c(OCCO)c1`, the Potency result is “inactive”.

As for `CCCCCCCCCCCCCCOS(=O)(=O)O`, the Potency entry was “inactive”.

On to `CO[C@@H]1[C@H](OC(=O)/C=C/C=C/C=C/C=C/C(=O)O)CC[C@]2(CO2)[C@H]1[C@@]1(C)O[C@@H]1CC=C(C)C`, for which the Potency entry is “inactive”.

As for `O=S(=O)(Oc1ccc(Cl)cc1)c1ccccc1`, the Potency result is “inactive”.

Take `Cn1c(=O)cc(Oc2ccc(F)cc2F)c2cnc(NCC(C)(C)O)nc21`: the Potency result was “inactive”.

As to `CCOC(=O)Cc1cccc2ccccc12`, the Potency result was “inactive”.

Take `Cc1cccc(C)c1OCC(=O)N[C@@H](Cc1ccccc1)[C@@H](O)C[C@H](Cc1ccccc1)NC(=O)[C@H](C(C)C)N1CCCNC1=O`: the Potency result is “inactive”.

With `CCN(CC)c1ccc(C(=C2C=CC(=[N+](CC)CC)C=C2)c2cc(S(=O)(=O)O)ccc2S(=O)(=O)[O-])cc1`, the Potency result is “inactive”.

Regarding `C[N+]1(CC2COC(c3ccccc3)(C3CCCCC3)O2)CCCCC1` (stereo not given), the Potency entry was “inactive”.

Turning to `COC(C)(C)CCO`, the Potency entry was “inactive”.

As for `Cc1c(N)cccc1[N+](=O)[O-]`, the Potency entry is “inactive”.

Turning to `CCN(CC)c1ccc2c(-c3ccccc3C(=O)O)c3ccc(=[N+](CC)CC)cc-3oc2c1`, the Potency result is “inactive”.

As for `NC(=O)C(c1ccccc1)(c1ccccc1)[C@@H]1CCN(CCc2ccc3c(c2)CCO3)C1`, the Potency result was “inactive”.

With `C[C@@H]1C[C@H]2O[C@@]3(O[C@@H]2C(C)(C)O)[C@H](O)[C@@]2(C)[C@@H]4CC[C@H]5C(C)(C)[C@@H](O[C@@H]6OC[C@@H](O)[C@H](O)[C@H]6O)CC[C@@]56C[C@@]46CC[C@]2(C)[C@@H]13`, the Potency entry was “inactive”.

For `Brc1c2ccccc2c(Br)c2ccccc12`, the activation is 2.94% [at 8.39 µM] (inactive).
